This is part of a sample that, as a whole, favours compounds with a hit. Of some 83,000 tested, about 20% had one in any assay.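 Results are percent growth after 48 hours of single-concentration exposure. 100 means growth as in untreated cells, lower positive values show inhibition; negative values down to -100 show cell death.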 A number with no mark means an inactive call. The source made the active and inactive calls. How the source made its calls: active means growth percent below 10; inactive means the rest.

Some test systems named below: HCT-15 colon; HT29 colon; SNB-75 CNS; SNB-19 CNS; U251 CNS; PC-3 prostate; SK-MEL-5 melanoma; UACC-62 melanoma; LOX IMVI melanoma; SK-MEL-28 melanoma.
Test in all cases: NCI-60 one-dose screen, 48 h (100 = growth as untreated, 0 = no growth, -100 = all killed)
What all share (conditions): 10 µM unless noted

Regarding `NCCCNc1nc2ccccc2c2c(=O)c3cc(OC(F)(F)F)ccc3sc12`, the growth in the assay on HCT-15 colon is -78.1% (active); in the assay with HT29 colon, -32.9% (active); in the assay with SNB-75 CNS, 58.6%; with SNB-19 CNS, 7.57% (active); in the assay with U251 CNS it was -63% (active); in the assay on PC-3 prostate, 42.9%. Moreover, the growth with SK-MEL-5 melanoma was 59.9%; in the assay with UACC-62 melanoma it was 88.9%; with LOX IMVI melanoma it was -97.3% (active); with SK-MEL-28 melanoma, 84.7%.
As to `CCN1C(=O)N(CC)C2Nn3c(s/c(=C4\C(=O)Nc5ccccc54)c3=O)=NC21` (stereo not given), the growth was 35.9% in the assay with HCT-15 colon; 81.2% in the assay on HT29 colon; 19.3% in the assay with SNB-75 CNS; 55.8% in the assay with SNB-19 CNS; 42.8% with U251 CNS; 30.3% in the assay on PC-3 prostate. The growth with SK-MEL-5 melanoma was 41.6%; in the assay on UACC-62 melanoma, 46.6%; in the assay with LOX IMVI melanoma, 56.9%; with SK-MEL-28 melanoma, 60%.
Take `COc1ccc(C(=S)N2CCN(c3cccc(C)c3)CC2)cc1OC`: the growth is 44.5% in the assay with HCT-15 colon; 43.3% in the assay on HT29 colon; 59.7% with SNB-75 CNS; 78.5% in the assay with SNB-19 CNS; 53.9% in the assay with U251 CNS; 75.3% in the assay on PC-3 prostate. Further, the growth was 60.2% with SK-MEL-5 melanoma, 64% with UACC-62 melanoma, 55.7% in the assay with LOX IMVI melanoma and 75.7% in the assay on SK-MEL-28 melanoma.
As to `NCCNc1nc2ccccc2c2c(=O)c3cc(F)ccc3sc12`, the growth was 51.2% with HCT-15 colon; 14.4% with HT29 colon; 71.2% in the assay with SNB-75 CNS; 78.1% with SNB-19 CNS; 64.7% with U251 CNS; 80.2% in the assay on PC-3 prostate. Also, the growth in the assay with SK-MEL-5 melanoma is 93.9%; in the assay on UACC-62 melanoma, 102%; in the assay with LOX IMVI melanoma, 24.2%; with SK-MEL-28 melanoma, 107%.
With `O=C1/C(=C/c2ccc(F)cc2)Sc2c(Br)cccc21`, the growth with HCT-15 colon is 75.8%; in the assay with HT29 colon it was 100%; in the assay with SNB-75 CNS, 87.7%; in the assay with SNB-19 CNS it was 95.6%; in the assay on U251 CNS it was 70.4%; in the assay on PC-3 prostate, 70.4%. Further, the growth with SK-MEL-5 melanoma was 88.1%; in the assay with UACC-62 melanoma it was 55.7%; in the assay with LOX IMVI melanoma, 82%; in the assay on SK-MEL-28 melanoma, 110%.
For `O=C(N=c1oc2ccccc2cc1-c1cc2ccccc2[nH]1)Nc1ccc(Cl)cc1`, the growth in the assay on HCT-15 colon is 107%; in the assay on HT29 colon, 99.8%; in the assay with SNB-75 CNS it was 78.3%; in the assay on SNB-19 CNS it was 97.3%; in the assay on U251 CNS, 104%; with PC-3 prostate, 86.8%. Further, the growth in the assay with SK-MEL-5 melanoma was 99.6%; with UACC-62 melanoma, 83%; with LOX IMVI melanoma it was 94.2%; in the assay on SK-MEL-28 melanoma, 100%.
Consider `COc1cccc2c(=O)c3c(sc12)c(NCCCN)nc1ccccc13`, for which the growth is 28.9% in the assay with HCT-15 colon; -29.3% (active) in the assay on HT29 colon; 58.2% with SNB-75 CNS; 51% in the assay on SNB-19 CNS; 39.5% with U251 CNS; 55.9% in the assay with PC-3 prostate. Besides, the growth is 85.9% in the assay with SK-MEL-5 melanoma, 88.3% with UACC-62 melanoma, -81.7% (active) in the assay on LOX IMVI melanoma and 91.4% in the assay on SK-MEL-28 melanoma.
In the case of `O=[N+]([O-])c1ccccc1NCSc1ccc(Cl)cc1`, the growth with HCT-15 colon is 89.7%; in the assay on HT29 colon, 108%; with SNB-75 CNS, 87.3%; with SNB-19 CNS, 103%; in the assay with U251 CNS, 85.8%; with PC-3 prostate, 56.2%. Besides, the growth in the assay on SK-MEL-5 melanoma was 99.9%; in the assay with UACC-62 melanoma it was 89.2%; in the assay on LOX IMVI melanoma it was 52.7%; with SK-MEL-28 melanoma, 107%.
On to `CCCCCCCCCCCCCCCCCC1OCC(COC(=O)O[C@]2(CC)C(=O)OCc3c2cc2n(c3=O)Cc3cc4ccccc4nc3-2)O1` (stereo not given in full), for which the growth in the assay on HCT-15 colon is 83.5%; in the assay on HT29 colon, 79.6%; in the assay with SNB-75 CNS, 79.6%; in the assay on SNB-19 CNS, 57.6%; in the assay on U251 CNS, 56.5%; with PC-3 prostate it was 77.8%. Further, the growth was 84.6% in the assay on SK-MEL-5 melanoma, 31.6% with UACC-62 melanoma, 59.7% in the assay with LOX IMVI melanoma and 111% in the assay with SK-MEL-28 melanoma.
Turning to `O=C(CSc1nccc(Nc2ccc(S(=O)(=O)Nc3nccs3)cc2)n1)c1ccc(C(F)(F)F)cc1`, the growth in the assay on HCT-15 colon is 103%; in the assay on HT29 colon, 106%; in the assay with SNB-75 CNS, 91.5%; in the assay with SNB-19 CNS, 93.2%; in the assay with U251 CNS, 86.6%; in the assay with PC-3 prostate, 93.2%. For the same molecule, the growth in the assay on SK-MEL-5 melanoma was 95.1%; in the assay with UACC-62 melanoma it was 93.2%; in the assay on LOX IMVI melanoma it was 99.2%; in the assay with SK-MEL-28 melanoma it was 108%.
As to `CCc1ccc(Oc2c(-c3ccc(OCc4ccc(Cl)cc4)cc3O)nn(C)c2C(F)(F)F)cc1`, the growth with HCT-15 colon is 4.91% (active); in the assay on HT29 colon it was -11.1% (active); with SNB-75 CNS it was -0.904% (active); in the assay with SNB-19 CNS it was 18.2%; with U251 CNS it was 1.22% (active); with PC-3 prostate, -6.54% (active). Also, the growth is -76.4% (active) in the assay on SK-MEL-5 melanoma, -2.19% (active) with UACC-62 melanoma, -24.6% (active) in the assay with LOX IMVI melanoma and 20.1% with SK-MEL-28 melanoma.
In the case of `CN1CCN(c2ccc(-c3ccc4ncc(C#N)c(Nc5ccc(F)c(Cl)c5)c4c3)cc2)CC1`, the growth in the assay with HCT-15 colon is -12.9% (active); in the assay on HT29 colon it was 18.2%; in the assay on SNB-75 CNS it was 75.5%; in the assay with SNB-19 CNS it was 72.7%; in the assay on U251 CNS, 50%; in the assay with PC-3 prostate, 45.8%. In addition, the growth in the assay on SK-MEL-5 melanoma is 58.1%; in the assay on UACC-62 melanoma, 69.7%; in the assay with LOX IMVI melanoma, 43%; in the assay with SK-MEL-28 melanoma, -43.1% (active).
Take `CCOC(=O)c1c2c(n(-c3ccc(C#N)cc3)c1-c1ccccc1)C=CCC2`: the growth with HCT-15 colon is 76.9%; in the assay with HT29 colon, 68.2%; in the assay with SNB-75 CNS it was 83.9%; with SNB-19 CNS, 98.4%; in the assay with U251 CNS, 99.7%; in the assay on PC-3 prostate, 70.1%. Besides, the growth in the assay with SK-MEL-5 melanoma was 92.8%; in the assay with UACC-62 melanoma it was 75%; with LOX IMVI melanoma it was 84%; in the assay with SK-MEL-28 melanoma it was 102%.
For `Cn1cc(C(=O)c2nc(-c3cn(C)c4ccc(F)cc34)no2)c2cc(F)ccc21`, the growth is 93.4% in the assay on HCT-15 colon; 95.5% in the assay with HT29 colon; 87.4% in the assay on SNB-75 CNS; 104% with SNB-19 CNS; 98.1% in the assay on U251 CNS; 80.3% in the assay with PC-3 prostate. Also, the growth with SK-MEL-5 melanoma is 94.2%; in the assay with UACC-62 melanoma, 88.4%; in the assay with LOX IMVI melanoma, 97.4%; in the assay with SK-MEL-28 melanoma, 110%.
